Screens as filed in PubChem BioAssay.
ABHD5 PLIN5 PPI: ABHD5-PLIN5 protein interaction inhibition | inhibition, % at 4 µM | Split G. princeps luciferase complementation, luminescence, 4 h | 360,000 tested, 0.78% active | Q00G26+Q8WTS1;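 active means inhibition above the mean inhibition across every tested compound plus 3 SD, cut at about 22% in these data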;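 further: 0% = DMSO only wells and the 100% control is not disclosed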
Platelet DG rel: modulates dense granule release in human platelets. 300,000 tested, 0.22% active. human platelet-rich plasma, SFLLRN dense granule ATP release, luminescence. AID 1663. inhibition, %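 (compounds screened at 7.5 µM in platelet-rich plasma)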;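 active means mean replicate score, as percent of positive control, at or above 50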
Rce1 inh: blocks yeast Ras-converting enzyme; calls only; yeast membranes, quenched prenylated peptide cleavage fluorescence; 290,000 tested, 0.27% active; Q03530;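 active means fall in fluorescence gain of 50% or more versus controls, with final raw signal at or below 3038400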;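 further: plate controls were neutral control wells for no effect and wells lacking membranes for full effect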
Exocytosis inh: blocks lytic granule exocytosis; TALL-104 LAMP-1 surface exposure, flow cytometry; cells stimulated with thapsigargin and PMA; inhibition, % at 10 µM; 360,000 tested, 0.66% active; AID 651702;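 active means inhibition above about 55%, limit read from the data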
PfM18AAP inh: blocks P. falciparum M18 aspartyl aminopeptidase | recombinant PfM18AAP, H-Glu-NHMec fluorogenic cleavage | inhibition, % at 7.35 µM | 290,000 tested, 1.2% active;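 active means inhibition above the campaign mean inhibition over all tested compounds plus 3 SD, cut at about 28% in these data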;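 further: 0% = plate median of test compound wells and 100% = 2 mM ZnCl2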
* = called active by the depositor; i = inactive; x = no result given; + = active, no number. Hits are enriched below; roughly 2.6% of the tested compounds scored in any of these assays.

SMILES	ABHD5 PLIN5 PPI	Platelet DG rel	Rce1 inh	Exocytosis inh	PfM18AAP inh
C=CCN1C(=O)/C(=C2/Sc3ccccc3N2C)SC1=Nc1c(C)n[nH]c1C	7	53*	i	0	-2
CS(=O)(=O)c1sc(C#N)c2c1C(=O)CC(c1ccccc1)C2 (configuration not stated)	57*	0	i	42	-41
CN(C)CCN(Cc1cccs1)c1ccccn1	-4	-6	i	-1	-7
COCCCn1nnnc1SCC(=O)N1c2ccccc2CC1C (configuration not stated)	1	-3	i	0	-9
COc1cc(C2C(C(=O)c3ccc(C)o3)=C(O)C(=O)N2c2cc(C)on2)ccc1O (configuration not stated)	3	5	i	2	28*
COc1ccc(C(=O)O)nc1C	0	0	i	3	-3
Cc1ccc(-c2cc3cccc[n+]3cc2-c2ccc(C)cc2)cc1	4	-1	+	-2	-13
Cc1nnc(NC(=O)CSc2nnnn2Cc2ccccc2)s1	-4	5	i	0	-1
Cc1ccc(C)c(S(=O)(=O)N=Nc2c(O)[nH]c3ccccc23)c1	-5	1	i	-2	6
O=C(NN=Cc1ccc(Cl)cc1Cl)C1CC1	-1	x	x	3	x
Cc1nn(-c2ccccc2)c(Cl)c1/C=N/Nc1nc2ccccc2n1C	4	2	i	90*	19
CC(=O)Nc1ccc(N(C(=O)CNC(=O)c2cccs2)C(C(=O)NCC2CCCO2)c2ccccc2)cc1 (configuration not stated)	2	-2	i	33	-2
O=C(Nc1cccc(-c2nc3ccccc3[nH]2)c1)c1ccccn1	4	-5	i	20	31*
COc1ccccc1-c1cc(C(F)(F)F)nc(S(=O)(=O)CCCC(=O)NC(C)C)n1	5	-5	i	4	1
CCCC(=O)Nc1cccc(NC(=O)c2ccccc2Br)c1	-1	86*	i	0	3
Clc1ccc(CNc2ccc(CNc3ncn[nH]3)cc2)c(Cl)c1	-6	-4	i	12	28*
Cc1oc(=O)c(NC(=O)c2ccccc2)cc1C(N)=O	3	4	i	-2	14
COc1cccc(OC)c1C(=O)NC(=O)Nc1c(F)cc(F)cc1F	6	-2	i	-2	-1
Cc1c(C#N)c(N)nc(Cl)c1C#N	3	4	i	-1	-5
O=C1c2cccc(OCC(=O)N3N=C(c4cccs4)CC3c3ccc(F)cc3)c2CCN1Cc1cccnc1 (configuration not stated)	12	-7	+	-8	-14
Cc1noc(C)c1COC(=O)c1ccccc1Sc1ccccc1C#N	0	-4	i	1	0
Cc1ccc2c(c1)c1c3n2CCCNC3CCC1 (configuration not stated)	8	0	i	0	4
COc1ccccc1C(=O)Nc1ccc2c(c1)CCCN2C(=O)c1ccccc1	-9	54*	i	-4	-2
CN(C)c1ccc(N=Nc2ccc(S(N)(=O)=O)cc2)cc1	7	8	i	-3	1
Cc1ccc2c(c1)C(=O)CCCCC(=O)N2	3	-6	i	0	1
SMILES	ABHD5 PLIN5 PPI	Platelet DG rel	Rce1 inh	Exocytosis inh	PfM18AAP inh
O=C(O)c1ccc(COc2cccc(CO)c2)cc1	0	75*	i	0	3
O=C(Cn1ccc(NC(=O)OCc2ccccc2)nc1=O)NCc1ccccn1	-4	x	x	13	x
CC(=O)NCc1cn2c(C)csc2n1	-3	83*	i	-1	4
O=S(=O)(Cc1ccccc1)N1CCN(Cc2c(F)cccc2Cl)CC1	-2	x	x	6	x
CC1=NN(C(=S)Nc2ccccc2)C(c2ccccc2)C1 (configuration not stated)	-7	-7	i	0	-1
C/C(=N/NS(=O)(=O)c1cc(C)ccc1C)c1ccncc1	-11	6	i	-1	31*
CCOCCCNC(=O)c1cn(C)c2ccc(S(=O)(=O)N(C)C3CCCCC3)cc2c1=O	x	x	x	x	0
Cc1cccc(-c2nnc(SCc3ccc(C#N)cc3)n2Cc2ccco2)c1	-3	11	+	4	1
CCC(C)NC(=O)c1c(N)n(/N=C/c2ccccn2)c2nc3ccccc3nc12 (configuration not stated)	-1	5	i	56*	-2
COc1ccc(C(=O)/C=C2\Sc3ccccc3N2C)cc1	8	11	i	0	19
[O-][n+]1c(/C=C/c2ccccc2)ccc2ccccc21	-4	27	i	87*	5
Cc1ccc(C=NNc2nc3c([nH]2)c(=O)n(C)c(=O)n3C)cc1	0	x	x	84*	x
CC(C)(C)OC(=O)NCC12C=CC(O1)C1C(=O)N(Cc3ccccc3)C(=O)C12 (configuration not stated)	5	-1	i	85*	-19
COCc1ccc(-c2ccc3c(c2)c(C#Cc2ccsc2)c(-c2cc(OC)cc(OC)c2)n3C)cc1	-3	x	x	19	x
Cc1ccsc1/C=C1\CCc2ccccc2C1=O	0	64*	i	-1	7
Cc1occc1-c1nnc(SCC(=O)NCc2ccco2)n1CC(C)C	23*	x	i	0	-3
O=C(C=Cc1ccccc1)c1cc(Br)ccc1O	17	x	x	-6	x
Oc1ccccc1C=NN=C1c2ccccc2-c2ccccc21	2	x	x	7	x
CC1(C)CC(=O)C=C(c2ccccc2-c2ccc3cc[nH]c3c2)C1=O	-1	x	x	-6	x
COc1cc(-c2nc3ccccn3c2/N=C/c2cc(OC)c(OC)c(OC)c2)ccc1O	-15	8	+	-3	7
COc1ccc(S(=O)(=O)N(CC(=O)N2CCCC2)Cc2ccccc2)cc1	-1	-1	+	3	-7
O=C(O)CCSc1ccccn1	4	2	i	2	5
O=C(COC(=O)c1cccc(-n2cnnn2)c1)Nc1c(Cl)cccc1C(F)(F)F	4	-3	i	-7	0
CCN(c1ccccc1)S(=O)(=O)c1ccc(C(=O)NCC2(N(C)C)CCCCC2)cc1	15	x	x	5	x
CN(C)CCCN(C(=O)CCc1ccccc1)c1nc2ccc(F)cc2s1	12	-15	i	1	2
CN(C)S(=O)(=O)c1ccc(-c2csc(N/N=C/c3ccco3)n2)cc1	1	2	i	102*	1
CCCCNC(=S)NNC(=O)c1ccc2c(c1)OCO2	-4	-3	i	2	7
Oc1c(Cl)cc(Cl)cc1/C=C/c1ccc2cccc(O)c2n1	-2	0	i	1	0
